Assay results as given in PubChem BioAssay (Tox21).
Records with an inconclusive call do not appear. Calls of active or inactive are those of the source. Unless noted, calls follow the shape of the dose curve; as a rule, active = well fitted curve in the direction sought with a large enough effect in the repeat runs; inconclusive = weak or mixed curves; inactive = no such curve, though single readings can be large; an effect the other way counts as inactive or inconclusive.

What was measured:
[1] = target: Luciferin 4-monooxygenase (Photinus pyralis) (UniProt P08659); assay: qHTS assay to identify small molecule inhibitors of firefly luciferase (AID 1224835); also: nearly all actives have a fitted effect of over 25% in size; also: potency is read from the fitted curve at half-maximal effect; as to activity change, negative = inhibition: series mostly up to about 120 µM
In short: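 Biochemical qHTS: compounds run as interplate titrations against purified firefly enzyme, with D-luciferin and ATP each at its KM concentration. Light output recorded by CCD imaging.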

[2] = qHTS assay to identify small molecule agonists of the constitutive androstane receptor (CAR) signaling pathway - cell viability counter screen (AID 1224836); also: nearly all actives have a fitted effect of over 45% in size; also: potency is read from the fitted curve at half-maximal effect; as to viability change, negative = cytotoxic: series mostly up to about 92 µM
In short: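 Cells were seeded and incubated 4 hrs. Compounds were added across 15 concentrations together with PK11195 at 0.75 uM final. Plates were incubated 23 hrs at 37 C. CellTiter-Fluor was added and fluorescence measured.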

[3] = qHTS assay to identify small molecule antagonists of the constitutive androstane receptor (CAR) signaling pathway - cell viability counter screen (AID 1224837); also: nearly all actives have a fitted effect of over 45% in size; also: potency is read from the fitted curve at half-maximal effect; as to activity change, negative = cytotoxicity: series mostly up to about 92 µM
In short: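 Read-out: CellTiter-Fluor fluorescence after 23 hr at 37 C/5% CO2. Cells: HepG2 double-stable for hCAR and CYP2B6-2.2kb. Compounds tested at 15 concentrations in the presence of CITCO, final concentration 50 nM.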

[4] = target: Nuclear receptor subfamily 1 group I member 3 (Homo sapiens) (UniProt Q14994); assay: qHTS assay to identify small molecule antagonists of the constitutive androstane receptor (CAR) signaling pathway (AID 1224838);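 also: HepG2 cells stably expressing hCAR with CYP2B6 luciferase reporter stimulated by CITCO; nearly all actives have a fitted effect of over 40% in size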; also: potency is read from the fitted curve at half-maximal effect
In short: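 Read-out: ONE-Glo luciferase luminescence after 30 min at room temperature. HepG2-CYP2B6-hCAR double-stable cells, compounds in 15-point titration plus 50 nM CITCO final, 24 h at 37 C/5% CO2.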

[5] = target: Nuclear receptor subfamily 1 group I member 3 (Homo sapiens) (UniProt Q14994); assay: qHTS assay to identify small molecule agonists of the constitutive androstane receptor (CAR) signaling pathway (AID 1224839); also: nearly all actives have a fitted effect of over 15% in size; also: potency is read from the fitted curve at half-maximal effect;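 as to activation: HepG2 cells stably carrying human CAR and a CYP2B6 luciferase reporter; series mostly up to about 92 µM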
In short: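 Cells were plated and incubated 4 hrs, then dosed with compounds at 15 concentrations. PK11195 was added to 0.75 uM final. After 24 hrs at 37 C, luciferase luminescence was measured.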

[6] = qHTS assay to identify small molecule antagonists of the estrogen related receptor signaling pathway with the pleiotropic PPARgamma coactivator (PGC) from Tox21 10K library (AID 1224841; call rule not given here; also: actives are mostly falling curves and most rising ones were filed inactive; nearly all actives have a fitted effect of over 50% in size; also: potency is read from the fitted curve at half-maximal effect; as to activity, negative = inhibition: series mostly up to about 92 µM)
In short: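 Luminescence read-out (One-Glo luciferase reagent, 30 min at room temperature) from PGC/ERR cells exposed to DMSO-dissolved test compounds for 18 h at 37 C; cells, 2,000 per well, had been preincubated 6 h before compound transfer.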

[7] = qHTS assay to identify small molecule agonists of the estrogen related receptor signaling pathway with the pleiotropic PPARgamma coactivator (PGC) from Tox21 10K library (AID 1224842); also: nearly all actives have a fitted effect of over 15% in size
In short: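 PGC/ERR reporter cell line, 2,000 cells per well, incubated 6 h at 37 C before 23 nL compound in DMSO was added. After 18 h at 37 C, One-Glo luminescence read following 30 min at room temperature.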

[8] = target: Thyrotropin receptor (Homo sapiens) (UniProt P16473); assay: qHTS assay to identify small molecule agonists of the thyroid stimulating hormone receptor (TSHR) signaling pathway (AID 1224843; calls by dose curve; also: nearly all actives have a fitted effect of over 45% in size; also: potency is read from the fitted curve at half-maximal effect)
In short: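 HEK293/TSHR, 800 cells/well; cpd 30 min RT; add cAMP-d2 + anti-cAMP-cryptate, 1 h RT; fluorescence read on plate reader. 15-pt titration, n=3.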

[9] = qHTS assay to identify small molecule agonists of the hypoxia (HIF-1) signaling pathway - cell viability counter screen (AID 1224844; calls by dose curve; also: nearly all actives have a fitted effect of over 50% in size; also: potency is read from the fitted curve at half-maximal effect)
In short: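 CellTiter-Glo luminescence read-out, 30 min RT, taken in the same wells as the beta-lactamase HRE reporter assay; HRE-bla ME-180 cells, 0.5% dialyzed FBS, 17 hr compound treatment at 37C, 5% CO2.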

[10] = qHTS assay to identify small molecule antagonists of the estrogen related receptor signaling pathway with the pleiotropic PPARgamma coactivator (PGC) from Tox21 10K library - cell viability counter screen (AID 1224840; active = well fitted cell-killing curve with a large enough effect in the repeat runs, not every such curve was filed as active; also: nearly all actives have a fitted effect of over 40% in size; also: potency is read from the fitted curve at half-maximal effect)
In short: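 Fluorescence read-out of CellTiter-Fluor viability reagent, added after cells had been exposed to compound in DMSO for 17.5 h at 37 C; 30 min development at 37 C/5% CO2. Cells: PGC/ERR line, 2,000/well.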
% is scaled to controls: 0 for no effect and ±100 for the full control effect.

Sequence of Thyrotropin receptor (Homo sapiens) (P16473 whole entry, looked up): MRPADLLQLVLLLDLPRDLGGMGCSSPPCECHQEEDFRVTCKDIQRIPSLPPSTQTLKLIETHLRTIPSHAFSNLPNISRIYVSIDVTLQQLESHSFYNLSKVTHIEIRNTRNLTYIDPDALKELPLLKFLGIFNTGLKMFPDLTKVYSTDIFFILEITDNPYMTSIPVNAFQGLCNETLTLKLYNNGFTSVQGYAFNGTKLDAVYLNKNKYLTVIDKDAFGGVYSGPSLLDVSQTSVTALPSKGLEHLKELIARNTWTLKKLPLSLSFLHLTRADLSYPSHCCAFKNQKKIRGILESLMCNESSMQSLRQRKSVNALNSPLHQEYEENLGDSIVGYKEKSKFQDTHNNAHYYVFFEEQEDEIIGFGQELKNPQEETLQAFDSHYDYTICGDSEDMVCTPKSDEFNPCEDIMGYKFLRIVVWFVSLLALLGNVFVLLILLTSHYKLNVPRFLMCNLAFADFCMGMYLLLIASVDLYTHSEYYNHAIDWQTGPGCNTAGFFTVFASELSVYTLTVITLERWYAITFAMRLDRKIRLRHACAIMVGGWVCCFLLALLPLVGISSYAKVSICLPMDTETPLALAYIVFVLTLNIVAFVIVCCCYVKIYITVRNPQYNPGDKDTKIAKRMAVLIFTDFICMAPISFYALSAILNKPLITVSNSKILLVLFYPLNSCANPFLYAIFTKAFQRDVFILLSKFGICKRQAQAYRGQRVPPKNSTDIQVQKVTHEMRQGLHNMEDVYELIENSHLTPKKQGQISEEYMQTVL
Sequence of Nuclear receptor subfamily 1 group I member 3 (Homo sapiens) (Q14994 whole entry, looked up): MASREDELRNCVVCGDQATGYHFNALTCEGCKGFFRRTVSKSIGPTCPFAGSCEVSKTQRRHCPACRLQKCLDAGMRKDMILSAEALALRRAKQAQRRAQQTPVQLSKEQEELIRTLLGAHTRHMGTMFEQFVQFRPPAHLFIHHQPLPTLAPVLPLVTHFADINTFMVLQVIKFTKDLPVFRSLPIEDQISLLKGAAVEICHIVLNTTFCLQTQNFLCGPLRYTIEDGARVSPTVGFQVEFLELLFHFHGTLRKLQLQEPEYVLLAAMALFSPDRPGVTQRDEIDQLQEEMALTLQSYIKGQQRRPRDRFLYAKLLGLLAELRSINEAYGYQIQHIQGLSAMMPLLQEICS
Sequence of Luciferin 4-monooxygenase (Photinus pyralis) (P08659 whole entry, looked up): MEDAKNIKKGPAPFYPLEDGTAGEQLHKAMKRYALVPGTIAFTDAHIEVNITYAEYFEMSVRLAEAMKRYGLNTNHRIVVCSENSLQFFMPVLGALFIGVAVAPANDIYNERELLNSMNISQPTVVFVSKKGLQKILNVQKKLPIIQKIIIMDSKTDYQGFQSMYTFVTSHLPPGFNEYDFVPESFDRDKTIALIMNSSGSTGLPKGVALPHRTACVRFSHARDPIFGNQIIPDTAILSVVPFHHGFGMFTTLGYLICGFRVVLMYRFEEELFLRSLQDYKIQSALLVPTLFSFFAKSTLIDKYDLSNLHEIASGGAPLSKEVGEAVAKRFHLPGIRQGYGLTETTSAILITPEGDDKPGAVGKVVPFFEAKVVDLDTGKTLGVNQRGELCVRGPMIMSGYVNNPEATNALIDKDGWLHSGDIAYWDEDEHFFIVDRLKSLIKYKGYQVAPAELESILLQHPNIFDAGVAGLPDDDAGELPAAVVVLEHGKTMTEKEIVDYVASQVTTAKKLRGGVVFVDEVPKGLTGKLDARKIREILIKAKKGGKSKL

C=CC/C=C/C/C=C/C/C=C/C
inactive: Potency [1] | Potency [2] | Potency [3] | Potency [4] | Potency [5] | Potency [6] | Potency [7] | Potency [8] | Potency [9]

CCCCCCS
inactive: Potency [1] | Potency [2] | Potency [3] | Potency [4] | Potency [5] | Potency [8] | Potency [9]

CC1CNCC(C)O1 (stereo not given)
inactive: Potency [1] | Potency [2] | Potency [3] | Potency [4] | Potency [5] | Potency [8] | Potency [9]

CCN(CC)c1ccc(N)cc1
inactive: Potency [7] | Potency [9]
active: Potency [1] 41 µM | Potency [2] 31.5 µM | Potency [3] 28.1 µM | Potency [4] 62.8 µM | Potency [10] 25 µM | Potency [6] 2.5 µM

CCCC(=O)OCC(COC(=O)CCC)OC(=O)CCC
inactive: Potency [1] | Potency [2] | Potency [3] | Potency [4] | Potency [10] | Potency [6] | Potency [7] | Potency [9]

C=C1C(C)(C)[C@@]2(Cl)C(Cl)[C@]1(Cl)C(Cl)(Cl)C2(Cl)Cl (stereo not given in full)
inactive: Potency [1] | Potency [2] | Potency [3] | Potency [4] | Potency [7]
active: Potency [5] 21.3 µM | Potency [6] 53.5 µM | Potency [8] 13.4 µM | Potency [9] 48.1 µM

N[C@@H](CSSC[C@H](N)C(=O)O)C(=O)O
inactive: activity change, negative = inhibition [1] -0.457% [at 0.435 µM] | viability change, negative = cytotoxic [2] 5.67% [at 0.349 µM] | activity change, negative = cytotoxicity [3] -3.15% [at 0.349 µM] | activity, negative = inhibition [4] -10.8% [at 0.349 µM] | viability change, negative = cytotoxic [10] 6.11% [at 0.349 µM] | activity, negative = inhibition [6] 16.2% [at 0.349 µM] | activation [7] 4.81% [at 0.349 µM] | activation [8] 2.51% [at 0.349 µM] | activity change, negative = cytotoxicity [9] 25.3% [at 0.29 µM]

CCN(CC)CCNc1ccc(CO)c2sc3ccccc3c(=O)c12
active: Potency [2] 7.5 µM | Potency [3] 7.5 µM | Potency [4] 2.66 µM | Potency [6] 8.41 µM | Potency [9] 26.8 µM
inactive: Potency [1] | Potency [5] | Potency [7]

CO[Si](CCC1CCC2OC2C1)(OC)OC (stereo not given)
inactive: Potency [1] | Potency [2] | Potency [3] | Potency [4] | Potency [5] | Potency [6] | Potency [7] | Potency [8] | Potency [9]

CCOC(/C=C(\C)CCC=C(C)C)OCC
inactive: Potency [1] | Potency [2] | Potency [3] | Potency [4] | Potency [10] | Potency [6] | Potency [7] | Potency [8] | Potency [9]

CCCCCCOc1cc(C)c(O)c(C)c1C
inactive: Potency [1] | Potency [2] | Potency [3] | Potency [4] | Potency [6] | Potency [7]
active: Potency [10] 55.1 µM

O=C1OC(=O)c2cccc3cccc1c23
inactive: Potency [1] | Potency [2] | Potency [3] | Potency [4] | Potency [10] | Potency [6] | Potency [7] | Potency [9]

CCCCCCCOC(=O)c1ccccc1C(=O)OCCCCCCC
inactive: Potency [1] | Potency [2] | Potency [3] | Potency [4] | Potency [10] | Potency [6] | Potency [7] | Potency [8] | Potency [9]

C[C@@]12C(=O)OC(=O)[C@]1(C)C1CCC2O1
active: Potency [2] 1.68 µM | Potency [3] 1.33 µM | Potency [4] 0.668 µM
inactive: Potency [1] | Potency [5] | Potency [9]

CC1=C(/C=C/C(C)=C/C=C/C(C)=C\C=O)C(C)(C)CCC1
active: Potency [5] 23 µM | Potency [8] 10.3 µM
inactive: Potency [1] | Potency [2] | Potency [3] | Potency [4] | Potency [9]

C=CC(C)C#N (stereo not given)
inactive: Potency [1] | Potency [2] | Potency [3] | Potency [4] | Potency [5] | Potency [10] | Potency [9]

CCc1ccc(C)nc1
inactive: Potency [1] | Potency [2] | Potency [3] | Potency [4] | Potency [5] | Potency [8] | Potency [9]

COc1cccc(OC)c1O
inactive: Potency [1] | Potency [2] | Potency [3] | Potency [4] | Potency [5] | Potency [8] | Potency [9]

CCCCCCCCCCCCCCCCCO
inactive: activity change, negative = inhibition [1] 3.61% [at 23.6 µM] | viability change, negative = cytotoxic [2] 0.185% [at 19 µM] | activity change, negative = cytotoxicity [3] 8.93% [at 19 µM] | activity, negative = inhibition [4] 9.23% [at 19 µM] | activation [5] 0.0374% [at 19 µM] | activity, negative = inhibition [6] 44.5% [at 19 µM] | activation [7] 4.3% [at 19 µM] | activity change, negative = cytotoxicity [9] 4.42% [at 15.8 µM]

C=CC(=C)CC/C=C(\C)CCC=C(C)C
inactive: activity change, negative = inhibition [1] 0.425% [at 23.6 µM] | viability change, negative = cytotoxic [2] 4.77% [at 19 µM] | activity change, negative = cytotoxicity [3] -2.25% [at 19 µM] | activity, negative = inhibition [4] 8.18% [at 19 µM] | activation [5] 4.39% [at 19 µM] | activity, negative = inhibition [6] 0% [at 19 µM] | activation [7] 0% [at 19 µM] | activation [8] -0.893% [at 19 µM] | activity change, negative = cytotoxicity [9] 1.43% [at 15.8 µM]

Cc1ccc(-n2[nH]c(C)c(N=Nc3cccc(-c4cccc(C(=O)O)c4)c3O)c2=O)cc1C
inactive: Potency [2] | Potency [3] | Potency [4] | Potency [5] | Potency [8]
active: Potency [1] 38.9 µM | Potency [9] 6.74 µM

COC(=O)[C@]1(C)CCC[C@@]2(C)[C@H]1CC=C1C=C(C(C)C)CC[C@@H]12
inactive: Potency [1] | Potency [2] | Potency [3] | Potency [4] | Potency [10] | Potency [6] | Potency [7] | Potency [8]

O=C1c2c(O)ccc([N+](=O)[O-])c2C(=O)c2c([N+](=O)[O-])ccc(O)c21
inactive: Potency [7]
active: Potency [1] 62.7 µM | Potency [2] 24.1 µM | Potency [3] 24.1 µM | Potency [4] 24.1 µM | Potency [10] 30.4 µM | Potency [6] 9.6 µM | Potency [9] 6.85 µM

C/C=C/CO
inactive: Potency [1] | Potency [2] | Potency [3] | Potency [4] | Potency [5] | Potency [8] | Potency [9]

C=C(C)CCCC
inactive: Potency [1] | Potency [2] | Potency [3] | Potency [4] | Potency [10] | Potency [7] | Potency [8] | Potency [9]

Cc1ccc2ccc3cccc4ccc1c2c34
active: Potency [1] 35.5 µM
inactive: Potency [2] | Potency [3] | Potency [4] | Potency [10] | Potency [6] | Potency [8] | Potency [9]

O=C1NCCN1CCN1CCC(c2cn(-c3ccc(F)cc3)c3ccc(Cl)cc23)CC1
active: Potency [2] 11.9 µM | Potency [3] 11.9 µM | Potency [4] 11.9 µM
inactive: Potency [1] | Potency [5] | Potency [6]
